The list is not random: actives were taken first. Their share in the collection is about 18%.
IL-1B inflam inh: qHTS for Inhibitors of Inflammasome Signaling: IL-1-beta AlphaLISA Primary Screen; 360,000 tested, 4.7% active; THP-1 LPS/ATP IL-1B secretion, AlphaLISA, 16 h; stronger effect = lower value; AID 743279, 2014; activity change, % at 57.5 µM; in the data active = activity change below about -50%; inconclusive = mostly about -30% to -49%
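Secreted IL-1B measured by AlphaLISA bead assay after 16 h compound exposure of THP-1 cells; compounds (final up to 57.5 uM) added 1 h before LPS (250 ng/mL) and ATP (1.25 mM) stimulation; lower signal means less secretion.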
TDP1 cell noCPT: qHTS for Inhibitors of human tyrosyl-DNA phosphodiesterase 1 (TDP1): qHTS in cells in absence of CPT. DT40 Tdp1-/- hTDP1 cells, no CPT, ATP luminescence, 48 h. Potency, µM (series often up to 46.2 µM), inactives show at the top dose activity change, negative = growth inhibition, actives largely listed as inhibitors. 420,000 tested, 15% active; also: potency is read from the fitted curve at half-maximal effect; nearly all actives have a fitted effect of over 55% in size
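DT40 Tdp1-/-;hTDP1 cells, no CPT (DMSO vehicle only), 400 cells/well; compounds pin-transferred; ≥48 hr, 37 °C; CellTiter-Glo 30 min RT dark, luminescence read.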
Six1-Eya2 inh: qHTS Assay for Inhibitors of the Six1/Eya2 Interaction | Homeobox protein SIX1 (Homo sapiens) + Protein phosphatase EYA2 (Homo sapiens), … | AlphaScreen GST-Six1/His-Eya2 binding, biochemical; stronger effect = lower value | activity change, % (no concentration beside the values) | 360,000 tested, 0.56% active | AID 651725, 2012; in the data active = activity change below about -65%; inconclusive = mostly about -30% to -63%
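Compounds are tested against tagged Six1 and Eya2 proteins bridged by glutathione donor and nickel acceptor beads; after a one-hour incubation at 37 °C without light, AlphaScreen emission is recorded.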
DT40 TDP1 CPT: qHTS for Inhibitors of human tyrosyl-DNA phosphodiesterase 1 (TDP1): qHTS in cells in presence of CPT. Potency, µM (titrated, usually from 46.2 µM), for inactives: at the highest dose activity change, negative = growth inhibition, actives largely listed as inhibitors. chicken DT40 Tdp1-/-;hTDP1 cells + 20 nM CPT, ATP luminescence, 48 h. 420,000 tested, 12% active. AID 686979, 2013; also: potency is read from the fitted curve at half-maximal effect; nearly all actives have a fitted effect of over 55% in size
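Cell growth measured by CellTiter-Glo luminescence after a minimum 48 h, 37 C compound exposure with 20 nM CPT in Tdp1-knockout DT40 cells stably expressing hTDP1, seeded 400/well; qHTS titration format.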
TDP1 inh: qHTS Assay for Inhibitors of Tyrosyl-DNA Phosphodiesterase (TDP1). Tyrosyl-DNA phosphodiesterase 1 (Homo sapiens), Q9NUW8. recombinant TDP1, AlphaScreen DNA substrate cleavage. Potency, µM (series often up to 130 µM), for inactives: top-dose activity change, negative = inhibition, usual class: inhibitors. 350,000 tested, 0.28% active; also: potency is read from the fitted curve at half-maximal effect; nearly all actives have a fitted effect of over 40% in size
Target sequence (Q9NUW8 whole entry, looked up): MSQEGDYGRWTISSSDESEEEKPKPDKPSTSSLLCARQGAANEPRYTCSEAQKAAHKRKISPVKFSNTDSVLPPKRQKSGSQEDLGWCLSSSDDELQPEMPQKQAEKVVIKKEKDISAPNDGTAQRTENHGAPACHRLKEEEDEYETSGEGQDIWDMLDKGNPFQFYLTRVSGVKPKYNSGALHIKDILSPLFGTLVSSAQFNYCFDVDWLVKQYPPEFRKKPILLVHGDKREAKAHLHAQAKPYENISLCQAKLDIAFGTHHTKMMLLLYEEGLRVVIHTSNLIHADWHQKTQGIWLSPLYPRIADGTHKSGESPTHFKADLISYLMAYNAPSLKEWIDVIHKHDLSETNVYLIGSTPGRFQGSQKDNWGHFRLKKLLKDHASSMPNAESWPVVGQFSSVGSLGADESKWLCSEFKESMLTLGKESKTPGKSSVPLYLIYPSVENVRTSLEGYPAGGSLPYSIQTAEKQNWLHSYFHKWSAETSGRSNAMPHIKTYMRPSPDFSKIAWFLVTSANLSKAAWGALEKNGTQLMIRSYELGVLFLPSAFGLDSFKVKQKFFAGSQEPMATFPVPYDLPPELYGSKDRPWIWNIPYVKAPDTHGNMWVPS
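Signal: AlphaScreen proximity between streptavidin donor and anti-FITC acceptor beads on intact substrate. Reaction: Tdp1 1 nM, substrate 15 nM final, 5 min RT after 15 min compound preincubation.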
CtBP-E1A blk: qHTS Assay for Inhibitors of the CtBP/E1A Interaction; activity change, % (no concentration beside the values); AlphaScreen GST-E1A/His-CtBP binding, 1536-well; stronger effect = lower value; 340,000 tested, 0.49% active; CtBP / adenovirus E1A interaction (AlphaScreen); in the data active = activity change below about -65%; inconclusive = mostly about -30% to -63%
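Homogeneous bead-based format: GST-tagged E1A captured on glutathione donor beads, His-tagged CtBP on nickel acceptor beads; compounds precede bead addition by 2 h at 37 °C.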
* marks the source's active call; other numbers are inactive results. Unless noted, calls follow the shape of the dose curve; as a rule, active = well fitted curve in the direction sought with a large enough effect; inconclusive = small, poorly fitted or top-dose-only effect, or another doubt; inactive = no such curve, though single readings can be large; an effect the other way counts as inactive or inconclusive. % is scaled to controls: 0 for no effect and ±100 for the full control effect.

Results for Cc1cnc(NC(=O)C2CC(=O)N(c3ccc4c(c3)OCCO4)C2)s1 (stereo not drawn) ?
IL-1B inflam inh: -57*; TDP1 cell noCPT: -9%; Six1-Eya2 inh: 0; DT40 TDP1 CPT: -3%; TDP1 inh: -3%; CtBP-E1A blk: 0

Results for CCN1C(=O)/C(=C\C=C\c2ccccc2[N+](=O)[O-])SC1=S ?
IL-1B inflam inh: -21; TDP1 cell noCPT: 12µM*; Six1-Eya2 inh: -21; DT40 TDP1 CPT: 26µM*; TDP1 inh: 9%; CtBP-E1A blk: -2

What do the screens show for `COC(=O)[C@]12CCCCC=C1N(Cc1ccccc1)C(=O)[C@H](CC(=O)N1CCOCC1)C2`?
IL-1B inflam inh: 29; TDP1 cell noCPT: -30%; Six1-Eya2 inh: 1; DT40 TDP1 CPT: -19%; CtBP-E1A blk: 9

What do the screens show for `CCCn1c(=O)c(C(=O)NCCc2ccc(OC)cc2)c(O)c2ccccc21`?
IL-1B inflam inh: 16; TDP1 cell noCPT: inconclusive; Six1-Eya2 inh: 1; DT40 TDP1 CPT: inconclusive; TDP1 inh: 5%; CtBP-E1A blk: 15

What do the screens show for `Cc1ccc(C(=O)NCCC2=CCCCC2)cc1S(=O)(=O)N1CCOCC1`?
IL-1B inflam inh: 2; TDP1 cell noCPT: inconclusive; Six1-Eya2 inh: -1; DT40 TDP1 CPT: inconclusive; TDP1 inh: -1%; CtBP-E1A blk: -1

What do the screens show for `CCc1cc2c(N3CCN(c4ccccc4)CC3)ncnc2s1`?
IL-1B inflam inh: -17; TDP1 cell noCPT: 12µM*; Six1-Eya2 inh: -2; DT40 TDP1 CPT: 13µM*; TDP1 inh: 8%; CtBP-E1A blk: -11

How did CC(C)(C)c1cc(CNC2CS(=O)(=O)C[C@@H]2O)cc(C(C)(C)C)c1O (stereo partly drawn) do in these assays?
IL-1B inflam inh: -2; TDP1 cell noCPT: 16µM*; Six1-Eya2 inh: 3; DT40 TDP1 CPT: 15µM*; TDP1 inh: 4%; CtBP-E1A blk: -1

Results for CC1(C)O[C@@H]2C[C@H]3[C@@H]4C[C@H](F)C5=CC(=O)CC[C@]5(C)[C@H]4[C@@H](O)C[C@]3(C)[C@]2(C(=O)CO)O1 ?
TDP1 cell noCPT: inconclusive; Six1-Eya2 inh: 4; DT40 TDP1 CPT: inconclusive; TDP1 inh: 5%; CtBP-E1A blk: -16

Results for COc1ccc(NC(=O)N(C)C[C@H]2OCc3cnnn3CCCC(=O)N([C@@H](C)CO)C[C@H]2C)c(OC)c1 ?
IL-1B inflam inh: 21; TDP1 cell noCPT: -28%; Six1-Eya2 inh: -7; DT40 TDP1 CPT: -5%; CtBP-E1A blk: -2

Results for Clc1ccc(SCc2cn3ccsc3n2)cc1 ?
IL-1B inflam inh: -2; TDP1 cell noCPT: -20%; Six1-Eya2 inh: -5; DT40 TDP1 CPT: -29%; TDP1 inh: 3%; CtBP-E1A blk: -1

Results for S=C(NCCc1ccccc1)N1CCN(C23CC4CC(CC(C4)C2)C3)CC1 ?
IL-1B inflam inh: -84*; TDP1 cell noCPT: 8.2µM*; Six1-Eya2 inh: 1; DT40 TDP1 CPT: 10µM*; TDP1 inh: -1%; CtBP-E1A blk: -8

Results for Cc1ccccc1-n1nc2c(c1NC(=O)C(C)C)CS(=O)(=O)C2 ?
IL-1B inflam inh: -7; TDP1 cell noCPT: -7%; Six1-Eya2 inh: 4; DT40 TDP1 CPT: -5%

How did CNCCCNCc1ccc(SC)cc1 do in these assays?
TDP1 inh: 4%

Results for COc1cccc(/C=C/C(=O)OCC(=O)c2ccccc2)c1OC ?
IL-1B inflam inh: 18; TDP1 cell noCPT: inconclusive; Six1-Eya2 inh: 8; DT40 TDP1 CPT: 9%; TDP1 inh: -8%

What do the screens show for `Nc1nc2cc(S(=O)(=O)N3CCOCC3)ccc2o1`?
IL-1B inflam inh: -3; TDP1 cell noCPT: inconclusive; Six1-Eya2 inh: 3; DT40 TDP1 CPT: 23µM*; TDP1 inh: 2%; CtBP-E1A blk: -2

Results for CCN(Cc1ccc(C#CCCO)cc1)CC1CCCN(CCc2cccc(F)c2)C1 (stereo not drawn) ?
IL-1B inflam inh: -23; TDP1 cell noCPT: 21µM*; Six1-Eya2 inh: -14; DT40 TDP1 CPT: inconclusive; TDP1 inh: 3%; CtBP-E1A blk: -10

What do the screens show for `CCc1ccccc1-n1nnc(-c2nsc(NC(=O)c3ccc(C)c(C)c3)n2)c1C`?
TDP1 cell noCPT: 18µM*; DT40 TDP1 CPT: inconclusive; TDP1 inh: 5%

Results for CC(C)n1cc([C@@H]2C[C@H]3CN(Cc4cccc(Cl)c4)C(=O)[C@]34CCCN24)cn1 ?
IL-1B inflam inh: -11; TDP1 cell noCPT: -21%; Six1-Eya2 inh: 11; DT40 TDP1 CPT: -23%; TDP1 inh: -12%; CtBP-E1A blk: -2

How did COc1cccc(/C=C/C(=O)OCC(=O)c2ccc(C)c(C)c2)c1OC do in these assays?
IL-1B inflam inh: -5; TDP1 cell noCPT: 26µM*; Six1-Eya2 inh: -2; DT40 TDP1 CPT: -28%; TDP1 inh: -4%; CtBP-E1A blk: -20

How did CCC1CN(C)C2Cc3c([nH]c4ccccc34)C(=O)CC1C2C(=O)OC (stereo not drawn) do in these assays?
IL-1B inflam inh: 7; TDP1 cell noCPT: -38%; Six1-Eya2 inh: 21; DT40 TDP1 CPT: 23µM*; CtBP-E1A blk: 0

What do the screens show for `COc1ccc(C2CC(=O)c3cnn(-c4nc(C)cc(C)n4)c3C2)cc1` (stereo not drawn)?
IL-1B inflam inh: 10; TDP1 cell noCPT: 16µM*; Six1-Eya2 inh: 0; DT40 TDP1 CPT: 21µM*; TDP1 inh: 5%; CtBP-E1A blk: -1

What do the screens show for `OCCn1ccc(-c2ccccc2OCc2ccc(F)cc2)n1`?
IL-1B inflam inh: -8; TDP1 cell noCPT: 21µM*; Six1-Eya2 inh: 3; DT40 TDP1 CPT: inconclusive; CtBP-E1A blk: -3

How did CCc1nc2c(OCC(=O)c3ccc(Cl)cc3Cl)cccn2c1N(C)C(=O)c1ccncc1 do in these assays?
IL-1B inflam inh: 3; TDP1 cell noCPT: inconclusive; Six1-Eya2 inh: 2; DT40 TDP1 CPT: inconclusive; CtBP-E1A blk: -2

Results for Cn1c(=O)c2c(nc(N/N=C/c3ccc(OC(=O)c4ccco4)cc3)n2Cc2ccccc2)n(C)c1=O ?
IL-1B inflam inh: 32; TDP1 cell noCPT: 8.2µM*; Six1-Eya2 inh: -7; DT40 TDP1 CPT: 12µM*; TDP1 inh: 8%; CtBP-E1A blk: -12

How did COc1ccc2oc(C(=O)CCC(=O)O)c(N)c2c1 do in these assays?
IL-1B inflam inh: 9; TDP1 cell noCPT: 30%; Six1-Eya2 inh: 24; DT40 TDP1 CPT: -22%; TDP1 inh: -1%; CtBP-E1A blk: 3

Bioassay records deposited in PubChem BioAssay by National Center for Advancing Translational Sciences (NCATS).
